# Screening results from PubChem BioAssay.
# In the library only some 0.71% were active in any assay of this set; here they are far more common.
# USP1-UAF1 inh – Inhibitors of USP1/UAF1: Primary Screen | recombinant USP1/UAF1, Ub-Rhodamine cleavage fluorescence | Potency, µM (top dose mostly 57.1 µM), for the others: top-dose activity change, negative = inhibition, hits mostly inhibitors | hit rate 0.23% among 390,000 | AID 743255, 2014; further: potency means the concentration at half of the fitted maximal effect; nearly all actives have a fitted effect of over 60% in size
#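 Step one: compound is pinned into 1nM USP1/UAF1 in HEPES pH 7.8 buffer with TCEP. Step two: 15 min room-temperature incubation. Step three: Ub-Rho (150nM final) starts cleavage, tracked by fluorescence over six one-minute reads.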
# FBPA coupling cs – qHTS Assay for Inhibitors of Fructose-1,6-bisphosphate Aldolase from Giardia Lamblia: Coupling assay counterscreen | coupling enzyme system counterscreen, AmpLite Red fluorescence | activity change, negative = inhibition, % at 58.2 µM, hits read low | hit rate 0.67% among 290,000 | AID 2472, 2010; in the data active means activity change below about -30%
#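 Coupling enzymes only (glyceraldehyde-3-phosphate) + compound, at 57.5 uM final, 10 min RT; add substrate/coupling/AmpLite Red mix, 20 min RT; fluorescence ex 525/em 598 nm. Actives flag coupling-system interference.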
# USP2a block – qHTS Assay for Inhibitors of Ubiquitin-specific Protease USP2a Using CHOP2 as the Reporter; Ubiquitin carboxyl-terminal hydrolase 2 (Homo sapiens), O75604; USP2 core, Ub-CHOP2 coupled fluorogenic reporter, 485/531; Potency, µM (top dose mostly 38.3 µM), for the others: at the top dose activity change, negative = inhibition, usual class: inhibitors; hit rate 0.01% among 330,000;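 further: potency means the concentration at half of the fitted maximal effect; plate controls were DMSO wells for no effect and full inhibition by NEM control for full effect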
#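 Cell-free coupled assay: 10nM USP2 core preincubated 30min RT with compound in Tris-HCl pH 8.0/CaCl2/CHAPS buffer, then 25nM Ub-CHOP2 and 25nM reporter substrate; fluorescence (Ex 485/Em 531) read after 60min RT, normalized to NEM inhibition, concentration-response curves fitted.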
# Eya2 inh – qHTS Assay for Inhibitors of the Phosphatase Activity of Eya2; Protein phosphatase EYA2 (Homo sapiens), O00167; recombinant Eya2, OMFP fluorescence dephosphorylation (OMFP is methylfluorescein phosphate); Potency, µM (doses to about 76.9 µM), inactives show at the top dose activity, negative = inhibition, actives largely listed as inhibitors; hit rate 0.006% among 330,000; AID 488837, 2010; further: potency means the concentration at half of the fitted maximal effect
#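 Eya2 (0.2 uM) preincubated 10 min at ambient with compound, then OMFP substrate added at 50 uM; 10 min reaction in 50 mM HEPES pH 7.5, 50 mM NaCl, 5 uM MgCl2, 0.05% BSA, 1 mM DTT. Fluorescence read at Ex 485/Em 525 nm.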
# GALK inh – qHTS Assay for Inhibitors of Human Galactokinase (GALK); AID 1868, 2009; Potency, µM (series often up to 57.5 µM), without a hit: at the highest dose activity change, negative = inhibition, hits mostly inhibitors; P51570; hit rate 0.007% among 270,000; Purified GALK, Kinase-Glo residual ATP luminescence; further: potency means the concentration at half of the fitted maximal effect
# Target sequence (P51570 whole entry, looked up): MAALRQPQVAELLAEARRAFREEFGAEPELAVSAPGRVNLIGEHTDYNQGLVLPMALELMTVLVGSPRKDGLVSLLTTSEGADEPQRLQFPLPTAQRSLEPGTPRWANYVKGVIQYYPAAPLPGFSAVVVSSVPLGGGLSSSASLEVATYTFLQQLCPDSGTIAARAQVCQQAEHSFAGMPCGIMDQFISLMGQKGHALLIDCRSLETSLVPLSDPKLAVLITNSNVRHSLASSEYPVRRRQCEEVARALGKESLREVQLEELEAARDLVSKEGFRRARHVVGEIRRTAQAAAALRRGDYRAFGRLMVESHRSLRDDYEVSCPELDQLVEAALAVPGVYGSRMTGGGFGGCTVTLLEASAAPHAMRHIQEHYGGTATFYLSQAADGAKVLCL
#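 5 nM enzyme, 35 uM ATP, 100 uM galactose, 20 mM HEPES pH8.0, 5 mM MgCl2; 1 h RT; residual ATP by Kinase-Glo Plus luminescence, qHTS format.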
# PI4K2A inh – qHTS for small molecular inhibitors of PI4K2A. activity change, negative = inhibition, % at 76.9 µM. hit rate 0.13% among 420,000. Phosphatidylinositol 4-kinase type 2-alpha (Homo sapiens), Q9BTU6. AID 1346378, 2018. purified PI4K2A, ADP-Glo luminescence, 1 h; active compounds read low; in the data active means activity change below about -50%; inconclusive means mostly about -30% to -49%;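 further: -100% = wells without enzyme as full effect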
#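 ADP-Glo luminescence measured ADP generated by PI4K2A enzyme (4 ug/mL before mixing) with 1.2 mM PI substrate (pre-mix) and 300 microM ATP (pre-mix). Tris pH7.5 buffer with MgCl2, Triton X-100; 1 h reaction at ambient temperature.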
# * = called active by the depositor; u = inconclusive; x = not tested or not shown; [ ] = dose if it differs, or a comment. Unless noted, the call rests on the fitted dose curve; in most records, active means well fitted curve in the direction sought with a large enough effect; inconclusive means small, poorly fitted or top-dose-only effect, or another doubt; inactive means no such curve, though single readings can be large; an effect the other way counts as inactive or inconclusive. Unless noted, on the % scale 0 is the no-effect control and ±100 the full control effect.
SMILES,USP1-UAF1 inh,FBPA coupling cs,USP2a block,Eya2 inh,GALK inh,PI4K2A inh
CCCCOc1ccc(/C(O)=C2/C(=O)C(=O)N(CCCOC)C2c2ccncc2)cc1 (centres undefined),0%,11,-2%,7%,0%,-7
Nc1ccc(-c2c3ccc(=O)cc-3oc3cc(O)ccc23)cc1C(=O)O,22µM*,1,u,u,-5%,-3
COC(=O)/C=C/C1c2ccccc2C(OC)C1C (centres undefined),x,0,x,x,x,x
C[C@H]1C[C@H]2[C@@H]3CCC4=CC(=O)C=C[C@]4(C)[C@H]3C(=O)C[C@]2(C)[C@@]1(O)C(=O)CO,x,x,x,x,x,1
CN(C)C(=O)c1ccc(N=Nc2c(O)c3ccccc3[nH]c2=O)cc1,-13%,x,x,x,x,-14
O=C1C(Nc2ccc(O)cc2)=C/C(=N/S(=O)(=O)c2cccs2)c2ccccc21,4.5µM*,-37*,2%,-8%,-18%,u
COc1ccc2[nH]c3c4c(ccc3c2c1)C(=O)C=CC4=O,u,-38*,-6%,7%,0%,-4
O=C(N/N=C\c1c(O)ccc2ccccc12)c1cncc(Br)c1,32µM*,0,u,u,-3%,5
O=C1OC2(c3cc(I)c(O)c(I)c3Oc3c2cc(I)c(O)c3I)c2c(Cl)c(Cl)c(Cl)c(Cl)c21,x,2,x,x,x,x
COc1ccc(COC(=O)N/N=C2/C[C@@H](O)[C@@H](O)[C@@H]3[C@@H]4C(=O)N(Cc5ccc6c(c5)OCO6)C(=O)[C@H]4CC[C@H]23)cc1,x,4,x,x,x,x
O=c1/c(=C/c2ccccn2)sc2nc3ccccc3n12,-11%,0,4%,-7%,9%,-3
Cc1ccc(C2C(C#N)=C(N)SC(N)=C2C#N)c(C)c1,-18%,-41*,4%,u,3%,-19
c1ccc(Cc2nnc3n2N=C(c2ccccc2)CS3)cc1,-5%,-54*,2%,-3%,0%,2
Cc1c(C(=O)N2CCCC2)oc2c1-c1nn(CC(=O)NCCCOC(C)C)cc1CC2,u,x,0%,0%,4%,-13
O=C(Nc1nccc(-c2cccs2)n1)c1ccccc1Cl,-8%,7,0%,9%,-1%,3
C[C@H]1Cc2c(-c3ccccc3)nc3c(c2CO1)CN(S(=O)(=O)c1ccc2c(c1)OCCN2C)CC3,x,2,x,x,x,x
C=CCn1c(=O)n([C@@H]2O[C@H](CO)[C@@H](O)[C@H]2O)c2nc(N)[nH]c(=O)c21,x,x,x,x,x,-5
CCOC(=O)C1=C(C)NC(C)=C(C(=O)OCC)C1c1ccncc1,-19%,x,x,x,x,-76*
CN1CCN(Cc2c(O)ccc3cc(Br)ccc23)CC1,-17%,-12,1%,-4%,7%,-1
Cc1ccsc1C1C2=C(CC(C)(C)CC2=O)Nc2ncnn21 (centres undefined),-13%,-2,0%,1%,3%,-1
CC(=O)c1ccc(NC2=C(N3CCOCC3)C(=O)c3ccccc3C2=O)cc1,u,-30*,-1%,-12%,0%,-18
CC1CCC/C(=C\Nc2ccc(O)cc2)C1=O (centres undefined),-14%,-38*,-2%,16%,7%,u
COc1cc(SC#N)ccc1N=Cc1c(C)[nH]n(-c2ccc(C)cc2C)c1=O,-13%,2,x,x,-1%,-54*
COc1ccc(-c2nc3c(c4c2C[C@H](c2ccccc2)OC4)CN(S(=O)(=O)c2ccc4c(c2)OCCN4C)CC3)c(C)c1,x,0,x,x,x,x
N#Cc1cc(C(=O)c2cc(F)ccc2O)cn(-c2nccs2)c1=O,25µM*,-2,u,33%,-14%,5
SMILES,USP1-UAF1 inh,FBPA coupling cs,USP2a block,Eya2 inh,GALK inh,PI4K2A inh
CCOC(=O)c1ccccc1NS(=O)(=O)c1ccccc1,-13%,-26,1%,10%,0%,-2
CCOC(=O)c1c(C)sc(-c2c(-c3ccc(OC)c(F)c3)[nH]c3[nH]c(=O)[nH]c(=O)c23)c1O,-8%,x,x,x,x,8
COCCN1C(=O)N[C@@H](c2cccc(C(F)(F)F)c2)C(C(C)=O)=C1C,x,1,x,x,x,x
O=C(O)c1ccccc1-c1ccc(/C=C/c2cc(C(F)(F)F)[nH]c(=O)n2)o1,28µM*,2,u,u,3%,-8
O=[N+]([O-])c1c(NCc2ccccc2)cc(N2CCc3ccccc3C2)c2nonc12,-13%,-40*,1%,2%,0%,1
CCCC[C@@H]1C[C@H]1C(NC(=O)c1cccnc1)c1ccc(Cl)cc1 (some centres undefined),x,-5,x,x,x,x
Cc1cc2nc3c(=O)n(CCc4ccccc4)c(=O)[nH]c3nc2cc1N,18µM*,-22,u,-3%,x,-27
CNc1ccc(Br)cc(C(=O)/C=C/c2ccc(OC)cc2OC)c1=O,-17%,-39*,0%,-3%,0%,-4
C#CCOc1ccc(/C=C2/C(=O)N(c3ccc(S(N)(=O)=O)cc3)N=C2C)cc1OC,-15%,x,x,x,x,u
O=C(Sc1cccc2cccnc12)c1ccc(F)cc1,x,-3,1%,-6%,10%,x
CCN(CC)c1ccc(/C=C(/C#N)c2nc3ccc(C)cc3[nH]2)c(OC(C)C)c1,25µM*,-1,u,u,4%,-2
O=c1ccc(NS(=O)(=O)c2ccc(Cl)cc2)cn1Cc1ccc(Cl)c(Cl)c1,-14%,5,2%,-12%,0%,-59*
COCCN=c1scc(-c2ccco2)n1/N=C/c1ccc(O)c(O)c1O,u,-51*,-9%,-1%,15%,-11
CC(C)(C)C1=CC(=O)C(=O)C(C(C)(C)C)=C1,-19%,-48*,0%,-8%,0%,0
CCN(C(=O)CN1CCN(c2nc(-c3ccccc3)cs2)CC1)c1ccccc1C,x,x,x,x,x,0
NC(=O)C1CCN(C2=C(NS(=O)(=O)c3ccc(Cl)cc3)C(=O)c3ccccc3C2=O)CC1,u,-30*,1%,-23%,1%,-6
